Screening data from PubChem BioAssay.
Only some compounds are listed: those with a hit (about 21% of all), similar ones and a draw of the others.
ClpP mod = qHTS Assay for Activators of ClpP. purified B. subtilis ClpP, FRET peptide cleavage, 20 min. Potency, µM (highest dose often 57.5 µM), without a hit: at the highest dose activity change, negative = active. 340,000 tested, 1.9% active. AID 651965, 2013; active = well fitted falling curve with a large enough effect; inconclusive = small, poorly fitted or top-dose-only effect; inactive = no such curve, though single readings can be large or run the other way; note: potency is the fitted concentration of half-maximal effect; the source files actives as falling curves though it sought activators and does not explain the sign; nearly all actives have a fitted effect of over 65% in size
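Purified B. subtilis ClpP, 10 microg/mL final in Tris/HCl pH8 with KCl, BSA, glycerol and Tween-20, cleaved an Abz/nitrotyrosine-quenched decapeptide. Fluorescence (ex 320, em 430) was read at 0 and 20 min at room temperature. Delta was normalized to 5.8 microM ADEP and DMSO/no-enzyme controls.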
TDP1 cell CPT = growth inhibition of DT40 Tdp1-/-;hTDP1 cells with camptothecin (screen for TDP1 inhibitors); chicken DT40 Tdp1-/-;hTDP1 cells + 20 nM CPT, ATP luminescence, 48 h; Potency, µM (doses to about 46.2 µM), for the others: at the highest dose activity change, negative = growth inhibition, usual class: inhibitors; 420,000 tested, 12% active; note: potency is the fitted concentration of half-maximal effect; % is set by controls: 0 for no effect and ±100 for the full control effect; nearly all actives have a fitted effect of over 55% in size
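Chicken DT40 Tdp1-/- cells stably complemented with human TDP1 were seeded at 400 cells/well in medium containing 20 nM camptothecin, exposed to pin-transferred compounds, and grown at 37 °C for at least 48 hr. Viability was read as ATP luminescence.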
IL1B secr inh = inhibitors of inflammasome signaling (IL-1 beta secretion). THP-1 LPS/ATP IL-1B secretion, AlphaLISA, 16 h; stronger effect = lower value. activity change, % at 57.5 µM. 360,000 tested, 4.7% active. AID 743279; in the data active = activity change below about -50%; inconclusive = mostly about -30% to -49%; note: % is set by controls: 0 for no effect and ±100 for the full control effect
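Secreted IL-1B measured by AlphaLISA bead assay after 16 h compound exposure of THP-1 cells; compounds (final up to 57.5 uM) added 1 h before LPS (250 ng/mL) and ATP (1.25 mM) stimulation; lower signal means less secretion.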
DRD3 agonist = agonists of human D3 dopamine receptor; 410,000 tested, 0.58% active; D3R DiscoveRx beta-arrestin cells, luminescence, 90 min; max activation, %; in the data active = max activation above about 30%; note: 0% is about no effect
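Cells at 1500/well, incubated overnight, then treated with pinned compounds (dopamine as control) for 90 min at 37 degrees C. DiscoveRx reagent added for 30 - 60 minutes at room temperature; luminescence read.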
TDP1 cell noCPT = qHTS for Inhibitors of human tyrosyl-DNA phosphodiesterase 1 (TDP1): qHTS in cells in absence of CPT | 420,000 tested, 15% active | Potency, µM (highest dose often 46.2 µM), for inactives: at the highest dose activity change, negative = growth inhibition, most hits filed as inhibitors | DT40 Tdp1-/- hTDP1 cells, no CPT, ATP luminescence, 48 h; note: potency is the fitted concentration of half-maximal effect; % is set by controls: 0 for no effect and ±100 for the full control effect; nearly all actives have a fitted effect of over 55% in size
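Growth kinetics read by CellTiter-Glo luminescence after ≥48 hr at 37 °C. Cells: DT40 Tdp1-/- stably carrying human TDP1, 400 per well, compound exposure in the absence of CPT (DMSO vehicle).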
DRD3 antagonist = blocks the human D3 dopamine receptor. 360,000 tested, 2.5% active. D3R cells, DiscoveRx beta-arrestin luminescence, antagonist mode; stronger effect = lower value. max response, negative = inhibition, %. AID 652054; in the data active = max response below about -50%; inconclusive = no clear call, values can overlap the other calls; note: % is set by controls: 0 for no effect and ±100 for the full control effect
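Cells plated overnight at 1500 cells/well, then exposed to library compounds with dopamine controls for 90 minutes at 37 degrees C. DiscoveRx reagent added for 30–60 minutes at room temperature; luminescence read, quantitative HTS format.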
An asterisk follows results filed as active; ? = inconclusive; nt = not tested or not shown; [ ] = remark or other dose. Unless noted, calls come from the whole dose curve; as a rule, active = well fitted inhibition curve with a large enough effect; inconclusive = small, poorly fitted or top-dose-only effect; inactive = flat fitted curve, though single readings scatter.

SMILES | ClpP mod | TDP1 cell CPT | IL1B secr inh | DRD3 agonist | TDP1 cell noCPT | DRD3 antagonist
C/C=C/C=C\C(=O)Nc1cccc(C2=NOC3(C2)C[C@@H](C(N)=O)N(C(=O)c2cc([N+](=O)[O-])cc([N+](=O)[O-])c2C)C3)c1 (stereo partly drawn) | 0% | 16µM* | -15 | 8 | ? | -8
OC(c1ccc(-c2ccccc2)cc1)c1ncc(-c2ccccc2Cl)[nH]1 (stereo not drawn) | 0% | ? | -17 | 13 | ? | 13
O=C1CCN(Cc2ccccc2)C=C1c1cccc(O)c1 | -2% | ? | -22 | 13 | ? | -9
Cc1noc(C)c1C(=O)N1CCC2(CCCN(C(=O)NC(C)C)C2)CC1 | nt | -6% | nt | nt | 6% | nt
Cc1oc(-c2ccc(C(=O)NCc3ccc(N(C)C)cc3)cc2)nc1COc1ccccc1 | 0% | 3% | nt | 7 | -26% | nt
CC(=O)c1cc(-c2ccccc2)n(CCC(=O)NC2CCCCC2)c1C | 3% | ? | 2 | -5 | ? | 19
Cc1nnc(N=c2ssnc2Cl)o1 | -2% | 1µM* | -15 | -86 | 1µM* | -83*
CC(C)CCNC(=O)C1CCN(c2nc3ccc(Cl)cc3[nH]2)CC1 | -3% | ? | nt | 2 | ? | nt
COc1ccc(C)cc1NC(=O)Cn1c(=O)ccc2cc(S(=O)(=O)N3CCCC3)ccc21 | 38% | 21µM* | nt | 2 | 21µM* | nt
Cc1ccc(-c2cc(C(F)(F)F)n3ncc(C(=O)N4CCCc5ccccc54)c3n2)cc1 | 1% | -28% | 3 | 1 | -10% | -18
Cc1ccc(C(=O)/C=C/c2ccco2)c(O)c1 | 1% | ? | -19 | -2 | -29% | -9
Cc1noc(C)c1Cn1c(C)c(C(=O)NCc2ccc3c(c2)OCCO3)sc1=O | -1% | 8.2µM* | 30 | 1 | 16µM* | 3
Cc1ccc(Nc2cc(C)nc3c(C)cccc23)cc1 | nt | ? | -88* | -3 | ? | 10
CCc1ccc2oc(C(=O)Nc3cccc(C(F)(F)F)c3)cc(=O)c2c1 | 1% | -22% | nt | 2 | -25% | nt
COc1cc(-c2noc(-c3ccc(N4CCN(C)CC4)c([N+](=O)[O-])c3)n2)cc(OC)c1OC | 1% | 3.3µM* | nt | 7 | 3.3µM* | nt
CCc1cccc(C)c1NC(=O)Cn1ncc2c3ccccc3n(Cc3ccccc3)c2c1=O | -9% | 10µM* | nt | 9 | 8.2µM* | nt
CSc1sc(C(=O)NNC(C)=O)c2c1C=CCC2 | -9% | -30% | 9 | -3 | ? | 15
Cc1ccc(NS(=O)(=O)c2c(C)[nH]c(=O)[nH]c2=O)c(C)c1 | -1% | 0% | 2 | 3 | 2% | 2
N#C/C(=C\c1ccc(O)cc1)C(=O)NCC1CCCO1 (stereo not drawn) | -6% | nt | nt | 5 | nt | nt
C/C(Cl)=C\Cn1c(NCCc2ccccc2)nc2c1c(=O)n(C)c(=O)n2C | 1% | 0.65µM* | -52* | 22 | 0.82µM* | 51
COc1ccc(CCNc2oc(COc3ccc(Cl)cc3)nc2C#N)cc1OC | 0% | 13µM* | nt | 3 | 12µM* | nt
CC(=O)Nc1cccc(C(=O)NCc2ccc3c(c2)CCN3C(=O)c2ccc(F)cc2)c1 | 0% | 21µM* | nt | 8 | 16µM* | nt
O=C(Nc1ccccc1)N1CC[C@@]2(CCCN(C(=O)c3cc(C(F)(F)F)cc(C(F)(F)F)c3)C2)C1 | nt | -11% | nt | nt | ? | nt
Cc1c(NC(=O)/C(C#N)=C/c2ccc(-c3ccc(Cl)cc3)o2)c(=O)n(-c2ccccc2)n1C | 1% | 10µM* | -62* | 0 | 15µM* | 5
CN(Cc1nccn1C)C(=O)CC1C(=O)NCCN1CC(c1ccccc1)c1ccccc1 (stereo not drawn) | ? | -7% | ? | -3 | -28% | -14
SMILES | ClpP mod | TDP1 cell CPT | IL1B secr inh | DRD3 agonist | TDP1 cell noCPT | DRD3 antagonist
COc1ccc(N(C(=O)Cn2nnc(-c3ccccc3F)n2)C(C(=O)NCC2CCCO2)c2ccc(Cl)cc2)cc1 (stereo not drawn) | nt | ? | 13 | 1 | 9.2µM* | 0
Cc1cccc(N=N/C(=C\O)C(=O)c2cccs2)c1 | nt | ? | -67* | 1 | ? | -16
O=C(c1ccccc1F)N1CCN(S(=O)(=O)c2ccc3c(c2)OCCO3)CC1 | 0% | 12µM* | -16 | -5 | ? | ?
O=C1CC[C@@H](O)CCN1CC[C@H](Sc1ccc(Br)cc1)c1ccccc1 | -1% | 23µM* | -17 | 8 | 10µM* | 5
CC1(C(=O)NS(=O)(=O)c2ccc(F)cc2F)CCN1C(=O)CC(c1ccccc1)c1ccccc1 (stereo not drawn) | 1% | ? | 26 | 4 | ? | 0
C=CCN(c1ccc(OC)cc1)S(=O)(=O)c1ccc(Cl)c(C(=O)OCC(=O)NC2CC2)c1 | nt | -10% | 49 | -10 | ? | -8
Cc1ccc(OCCC(=O)N(Cc2ccccc2)c2c(N)n(Cc3ccccc3)c(=O)[nH]c2=O)cc1 | -4% | ? | -8 | -4 | 21µM* | -23
CCOC(=O)C1CCCCN1C(=O)c1ccc(-n2cc(NC(=O)c3cccnc3)cn2)cc1 (stereo not drawn) | nt | 9%[9.04 µM] | nt | nt | ? | nt
CC(O)(c1cccc(F)c1)c1nc(/C=C/c2ccccc2)cs1 (stereo not drawn) | -18% | 18µM* | -4 | -18 | ? | -88*
CN(C)c1ccc(/C=C/c2ccccn2)cc1 | 0% | 1.4µM* | nt | nt | 4.5µM* | nt
CC(OC(=O)Cn1cc(C(F)(F)F)ccc1=O)C(=O)N(C)c1ccccc1 (stereo not drawn) | 0% | -17% | 7 | -3 | -1% | -9
CC(=O)c1cccc(S(=O)(=O)Nc2cc(C(F)(F)F)ccc2N2CCOCC2)c1 | -2% | -10% | 0 | -1 | -9% | -18
COc1cc(C(=O)Oc2cccc(/C=N/NC(=O)c3cccnc3)c2)cc(OC)c1OC | nt | 6.5µM* | 30 | 8 | 9.2µM* | 22
CCC(C)Sc1ccc([C@@H]2[C@@H]3C(=O)N(CC)C(=O)[C@@H]3[C@]3(C(=O)OC)CCCCN23)cc1OC (stereo partly drawn) | -1% | ? | -13 | 11 | ? | 16
CCNC(=O)C1CCCN(c2nn3cc(-c4ccc(C)cc4)nc3s2)C1 (stereo not drawn) | -1% | 18µM* | nt | -8 | 23µM* | nt
Cc1cccc(C)c1OCC(O)CN1CCN(c2ccccn2)CC1 (stereo not drawn) | -9% | 4% | 16 | 59* | -6% | 11
Cc1coc2c(C)c3oc(=O)c(CCC(=O)NCCC(=O)O)c(C)c3cc12 | nt | 23% | -11 | 1 | -1% | 3
COC(=O)C[C@@H]1C=C[C@@H](NC(=O)C2CCC2)[C@@H](CO)O1 | 1% | 14% | 7 | -9 | 2% | 3
Cc1occc1-c1nnc(SCC(=O)Nc2ccccc2N2CCCCC2)n1C | -5% | 18µM* | -53* | -2 | 18µM* | 0
CCOc1ccc(NC(=O)CC2C(=O)N(c3ccc(F)cc3)C(=O)N2CCc2sccc2C)cc1 (stereo not drawn) | 1% | -111% | nt | 3 | 23µM* | nt
